± gives the standard deviation of the averaged measurements.

Common to all, as to conditions: concentration: 10 µM; 24 h
Assay [1] relates to HCC1569. As to the kind of experiment: cell number relative to DMSO (% of DMSO); higher = more cells (less growth inhibition / toxicity). An outline of the steps: (§1)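 HCC1569 and TDF cells (800 per well, 384-well plates, RPMI with 10% FBS) were treated with compounds at 10 µM for 24 h at 37 °C, in triplicate. Cells were fixed in 3.7% formaldehyde and stained with a rabbit anti-H1.0 antibody, an AlexaFluor 647 secondary and DAPI; six fields per well were imaged at ×10. H1.0 nuclear intensity or cell number is expressed as percent of the plate DMSO control, taking the median of replicates. HCC1569 values were smoothed for positional effects.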

The subject of assay [2] is TDF. The description is as above. An outline of the steps: as §1
The test system of assay [3] is TDF. The assay can be described thus: H1.0 immunofluorescence intensity relative to DMSO (% of DMSO); higher = stronger H1.0 induction, active = 120 or more. An outline of the steps:
as §1

Assay [4] deals with HCC1569. As to the kind of experiment: H1.0 immunofluorescence intensity relative to DMSO (% of DMSO); higher = stronger H1.0 induction, active = 140 or more. In short, it runs like this:
as §1
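Throughout, for H1.0 immunofluorescence intensity relative to DMSO: TDF is a line of transformed human dermal fibroblasts of mesenchymal origin.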
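Throughout, for cell number relative to DMSO: TDF denotes transformed human dermal fibroblasts of mesenchymal origin.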

Turning to `COC1CC2CCC(C)C(O)(O2)C(=O)C(=O)N2CCCCC2C(=O)OC(C(C)CC2CCC(O)C(OC)C2)CC(=O)C(C)C=C(C)C(O)C(OC)C(=O)C(C)CC(C)C=CC=CC=C1C` (stereo unspecified) [Rapamycin], the cell number in assay [1] amounted to 96.2 ± 5.5; in assay [2] it was 92.4 ± 8.9. For the same molecule, the H1.0 immunofluorescence intensity was 86.7 (inactive) in assay [3] and 108 (inactive) in assay [4].
As for `COc1ccc2cc1Oc1ccc(cc1)CC1c3c(cc4c(c3Oc3cc5c(cc3OC)CCN(C)C5C2)OCO4)CCN1C` (stereo unspecified) [Cepharanthine], the cell number in assay [1] is 95.3; in assay [2], 83. In addition, the H1.0 immunofluorescence intensity in assay [3] is 108 (inactive); in assay [4], 129 (inactive).
For `COc1cc(C(O)CO)ccc1OS(=O)(=O)[O-].[K+]` (stereo unspecified) [MHPG sulfate potassium] the same measures were 102, 105, 89.9 (inactive) and 121 (inactive).
With `CC1(C)OC2CC(=O)OCC23C1CC(=O)C1(C)C3CCC2(C)C(c3ccoc3)OC(=O)C3OC321` (stereo unspecified) [Limonin], the cell number in assay [1] was 103; in assay [2] it was 104. Further, the H1.0 immunofluorescence intensity is 92.2 (inactive) in assay [3] and 90 (inactive) in assay [4].
For the molecule `N#Cc1cc2nc([O-])c([O-])nc2cc1[N+](=O)[O-].[Na+].[Na+]` [CNQX disodium], the cell number in assay [1] turned out to be 99.5; in assay [2], 101. Moreover, the figures for the H1.0 immunofluorescence intensity in assay [3] and in assay [4] were 94.1 (inactive) and 101 (inactive), respectively.
For `CC(=O)OC1C(=O)C2(C)C(O)CC3OCC3(OC(C)=O)C2C(OC(=O)c2ccccc2)C2(O)CC(OC(=O)C(O)C(NC(=O)c3ccccc3)c3ccccc3)C(C)=C1C2(C)C` (stereo unspecified) [Taxol], the values for the cell number in assay [1] and in assay [2] were 60.2 ± 4.1 and 10.1 ± 1.7, respectively. For the same molecule, the H1.0 immunofluorescence intensity is 174 (active) in assay [3] and 132 (inactive) in assay [4].
For `CN(C)C1C(=O)C(C(N)=O)=C(O)C2(O)C(=O)C3=C(O)c4c(O)ccc(Cl)c4C(O)C3CC12.Cl` (stereo unspecified) [Demeclocycline hydrochloride] the same measures were 96.2, 96.5, 99.7 (inactive) and 104 (inactive).
Taken in the same sequence, the figures for `NS(=O)(=O)c1ccc(S(=O)(=O)Nc2cccc3c(Cl)c[nH]c23)cc1` [N~1~-(3-chloro-1H-indol-7-yl)-1,4-benzenedisulfonamide] were 95.3, 103, 96.2 (inactive) and 107 (inactive).
Taken in the same sequence, the figures for `COc1nccc(-c2c(-c3ccc(F)cc3)ncn2C2CCNCC2)n1` were 93.7, 104, 84.3 (inactive) and 99.5 (inactive).

The values above are taken from the supplement of paper PMC7156485.
